What all share (experiment): NCI-60 one-dose screen, 48 h (100 = growth as untreated, 0 = no growth, -100 = all killed)
Details in all cases: 10 µM unless noted

The test system of assay [1] is NCI-H23 lung.
The subject of assay [2] is NCI-H226 lung.
Assay [3] concerns NCI-H322M lung.
Assay [4] deals with HOP-62 NSCLC.
Assay [5] relates to NCI-H460 lung.
Assay [6] concerns HOP-92 NSCLC.
In assay [7] the test system is NCI-H522 lung.
Assay [8] concerns A549/ATCC NSCLC.
Assay [9] deals with 786-0 renal.
Assay [10] relates to COLO 205 colon.
In assay [11] the test system is DU-145 prostate.
In assay [12] the test system is K-562 leukemia.
Assay [13] has as its system MALME-3M melanoma.
Assay [14] relates to MDA-MB-231 breast.
In assay [15] the test system is RXF 393 renal.
In assay [16] the test system is SF-268 CNS.
The test system of assay [17] is SF-295 CNS.
The subject of assay [18] is SF-539 CNS.
Assay [19] concerns UACC-257 melanoma.
The subject of assay [20] is M14 melanoma.

This is part of a sample that, as a whole, favours compounds with a hit. Of some 83,000 tested, about 20% had one in any assay.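 Growth was measured after 48 h exposure to one concentration of compound in 96-well plates. Values under 10 count as active.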 Unmarked numbers belong to inactive results. Calls of active or inactive are those of the source.

On to `O=C(CSc1nnc(-c2ccc(NC(=O)c3cccnc3)cc2)o1)N[C@@H](Cc1ccc(O)cc1)C(=O)O`, for which the growth in assay [1] was 108%; in assay [2] it was 102%; in [3] it was 99.8%; in [4] it was 98%; in assay [5], 111%; in assay [6], 96.3%. Moreover, the growth in assay [7] was 91%; in assay [8] it was 104%; in assay [9], 99.6%; in [10], 101%; in assay [11], 117%; in assay [12], 93.6%. The growth in [13] is 102%; in assay [14], 97.7%; in [15] it was 109%; in assay [16], 107%; in assay [17], 108%; in assay [18] it was 102%. The growth was 99.7% in assay [19] and 100% in assay [20].
As for `Cn1c(=O)c2c(nc(Cl)n2CCl)n(C)c1=O`, the growth in assay [1] was 3.75% (active); in assay [2], 120%; in assay [3], 103%; in assay [4] it was 115%; in assay [5] it was 111%; in assay [6] it was 97.6%. The growth is 84.8% in assay [7]; 106% in assay [8]; 90.4% in assay [9]; 60.8% in [10]; 113% in [11]; 21.3% in [12]. The growth in assay [13] is 75.6%; in [14] it was 105%; in assay [15], 53%; in [16], 104%; in [17] it was 112%; in assay [18], 103%. The growth in assay [19] is 84.5%; in assay [20] it was 12.4%.
As for `Nc1nc(N)c2c(n1)NC(c1ccccc1)C1CCc3ccccc3C1=N2` (stereo not given), the growth was 39.3% in assay [1]; 53.3% in [2]; 64.4% in assay [3]; 70.2% in [4]; 18.5% in assay [5]; 72.2% in assay [6]. Further, the growth in assay [7] was 89.9%; in assay [8], 63.4%; in [9], 55.1%; in assay [10] it was 27.6%; in [11], 49.1%; in assay [12] it was 12.1%. Further, the growth in [13] is 15.3%; in assay [14], 64.6%; in [15], 84.7%; in assay [16], 62.7%; in [17], 17%; in assay [18], 47.8%. The growth in assay [19] is 19.7%; in assay [20], 53.2%.
Regarding `O=c1[nH][n+](-c2ccc(Cl)cc2)no1`, the growth in [1] is 91.6%; in assay [2], 87.2%; in [3], 75.6%; in assay [4], 82.7%; in [5] it was 44.1%; in [6] it was 95.1%. The growth in [7] was 59.2%; in assay [8], 62.1%; in assay [9], 61.2%; in [10], 77.9%; in [11], 59.7%; in assay [12], 10.4%. The growth is 84.7% in assay [13]; 70.7% in assay [14]; 121% in assay [15]; 47.7% in [16]; 34.5% in [17]; 66.7% in assay [18]. Also, the growth was 64.9% in assay [19] and 81.5% in assay [20].
With `Cc1cc(NCCCCNc2ccnc3cc(Cl)ccc23)nc(Nc2ccc(C(=O)N3CCCC3)cc2)n1`, the growth in assay [1] was 81.4%; in [2] it was 108%; in assay [3], 67.6%; in [4], 92.5%; in [5], 18.1%; in assay [6] it was 72.6%. Also, the growth was 26.5% in [7]; 24% in assay [8]; 68.4% in [9]; -42.8% (active) in [10]; 48.3% in assay [11]; -24.6% (active) in assay [12]. In addition, the growth in assay [13] is -70.4% (active); in assay [14], -22.2% (active); in [15], 32.4%; in assay [16], 15.7%; in assay [17], 3.67% (active); in assay [18], -68.6% (active). Moreover, the growth in [19] is -70.6% (active); in assay [20], -73.9% (active).
Consider `N/C(=N/N=C/c1ccccc1)N/N=C\c1ccccc1`, for which the growth in [1] was 66.6%; in assay [2] it was 81%; in assay [3], 85.2%; in assay [4], 76.5%; in [5], 39.8%; in assay [6] it was 57.1%. Besides, the growth in assay [7] was 56.8%; in [8], 59%; in [9], 56.2%; in [10] it was 67.7%; in assay [11], 73.6%; in assay [12] it was 21.8%. Further, the growth in assay [13] was 67.4%; in assay [14], 76.3%; in [15], 24.8%; in assay [16], 76%; in assay [17], 66.9%; in assay [18], 58%. Also, the figures for the growth in assay [19] and in assay [20] were 68.5% and 26.8%, respectively.
`CCCCCCCC/C=C\CCCCCCCCOc1ccccc1CC(=O)NCC[N+](C)(C)C`: the growth in assay [1] was 65.5%; in assay [2], 52.3%; in assay [3] it was 96.6%; in assay [4], 37%; in assay [5], 23.8%; in assay [6], 61.3%. The growth in assay [7] was 51.1%; in assay [8], 71.4%; in assay [9] it was 50.5%; in assay [10] it was -7.71% (active); in [11], 80.1%; in assay [12], 54.6%. Also, the growth is 89.8% in [13]; 72.9% in [14]; 16.6% in assay [15]; 65.9% in assay [16]; 63.8% in assay [17]; 77.5% in [18]. Moreover, the growth in [19] is 88.9%; in assay [20], 57.4%.
In the case of `O=C(c1ccc(Nc2nccc(NCCCCNc3ccnc4cc(Cl)ccc34)n2)cc1)N1CCCCC1`, the growth in assay [1] was 45.3%; in [2] it was 91.3%; in assay [3], 51.3%; in assay [4] it was 69.7%; in [5] it was 12.9%; in [6], 59.2%. Also, the growth in [7] is 33.2%; in [8] it was 25.8%; in [9] it was 0.767% (active); in [10], -58.6% (active); in assay [11], 51.6%; in assay [12] it was -25.3% (active). Moreover, the growth in [13] is -78.6% (active); in assay [14], -9.32% (active); in assay [15], 46.9%; in assay [16], 34.2%; in assay [17], 1.19% (active); in [18], -73.7% (active). The values for the growth in assay [19] and in assay [20] were -50.8% (active) and -69% (active), respectively.

(Values after PubChem BioAssay (NCI).)
